# Measurements taken from publication PMC7862700, “An all-to-all approach to the identification of sequence-specific readers for epigenetic DNA modifications on cytosine”.
# How the values were obtained:
# Assay in all cases: DAPPL (digital affinity profiling via proximity ligation, sequencing); 10 mM Tris-HCl pH 7.5, 50 mM NaCl, 1 mM DTT, 4% glycerol, room temperature, 30 min; GST-TFs on glutathione beads, 16-mer random dsDNA library, 0.1% formaldehyde crosslink after washing; high values mean tight binding
# HSF1 = HSF1 (Homo sapiens, UniProt Q00613 1-529); details: protein: recombinant; tags: N-terminal GST; chain copies: 3; dsDNA, one strand shown
# Sequence of HSF1 (Q00613 whole entry, the tested form may be a part): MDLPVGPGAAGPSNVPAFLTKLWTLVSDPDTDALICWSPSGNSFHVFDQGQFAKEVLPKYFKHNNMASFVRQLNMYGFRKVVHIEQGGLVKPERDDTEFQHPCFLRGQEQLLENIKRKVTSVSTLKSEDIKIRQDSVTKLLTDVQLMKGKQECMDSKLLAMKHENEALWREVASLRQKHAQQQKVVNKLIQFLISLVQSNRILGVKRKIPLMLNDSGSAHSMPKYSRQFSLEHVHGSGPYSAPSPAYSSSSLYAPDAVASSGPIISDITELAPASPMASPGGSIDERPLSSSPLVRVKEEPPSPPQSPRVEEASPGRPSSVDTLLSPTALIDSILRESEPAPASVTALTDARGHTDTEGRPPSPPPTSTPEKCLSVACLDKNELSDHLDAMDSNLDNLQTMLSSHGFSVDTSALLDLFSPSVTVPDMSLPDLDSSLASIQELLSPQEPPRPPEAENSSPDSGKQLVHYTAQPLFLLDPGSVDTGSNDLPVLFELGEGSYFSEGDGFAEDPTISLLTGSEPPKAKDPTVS
# Method in brief: (§1)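 Binding signal is each hexamer's read frequency for a factor divided by its frequency in the tag-only sample. The factors were GST-fused human transcription factors from yeast, captured on glutathione beads, DNA-barcoded and pooled with that sample. Pools were incubated with 200 nmole of a random double-stranded 16-mer DNA library in Tris/NaCl/DTT/glycerol buffer at room temperature for 30 min, then washed, crosslinked with 0.1% formaldehyde, proximity-ligated with BsaI/T4 ligase (1 h, 37 °C), PCR-amplified and sequenced on an Illumina NextSeq500.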
# ETV2 = target: T1, ETV2 (Homo sapiens, UniProt O00321 1-342); details: protein: recombinant; tags: N-terminal GST; dsDNA, one strand shown
# T1 sequence: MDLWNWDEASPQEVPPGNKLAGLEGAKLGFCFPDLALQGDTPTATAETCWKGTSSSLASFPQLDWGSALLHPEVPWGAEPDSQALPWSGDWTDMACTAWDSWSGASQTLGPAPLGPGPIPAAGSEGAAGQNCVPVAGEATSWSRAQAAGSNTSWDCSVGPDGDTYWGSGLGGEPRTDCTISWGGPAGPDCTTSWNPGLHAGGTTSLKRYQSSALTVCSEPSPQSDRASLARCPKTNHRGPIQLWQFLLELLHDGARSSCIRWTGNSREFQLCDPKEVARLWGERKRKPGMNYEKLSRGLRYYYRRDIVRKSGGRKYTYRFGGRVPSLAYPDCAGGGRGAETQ
# Method in brief: as §1
# ELF1 = ELF1 (Homo sapiens, UniProt P32519 1-619); details: protein: recombinant; tags: N-terminal GST; dsDNA, one strand shown
# Sequence of ELF1 (P32519 whole entry): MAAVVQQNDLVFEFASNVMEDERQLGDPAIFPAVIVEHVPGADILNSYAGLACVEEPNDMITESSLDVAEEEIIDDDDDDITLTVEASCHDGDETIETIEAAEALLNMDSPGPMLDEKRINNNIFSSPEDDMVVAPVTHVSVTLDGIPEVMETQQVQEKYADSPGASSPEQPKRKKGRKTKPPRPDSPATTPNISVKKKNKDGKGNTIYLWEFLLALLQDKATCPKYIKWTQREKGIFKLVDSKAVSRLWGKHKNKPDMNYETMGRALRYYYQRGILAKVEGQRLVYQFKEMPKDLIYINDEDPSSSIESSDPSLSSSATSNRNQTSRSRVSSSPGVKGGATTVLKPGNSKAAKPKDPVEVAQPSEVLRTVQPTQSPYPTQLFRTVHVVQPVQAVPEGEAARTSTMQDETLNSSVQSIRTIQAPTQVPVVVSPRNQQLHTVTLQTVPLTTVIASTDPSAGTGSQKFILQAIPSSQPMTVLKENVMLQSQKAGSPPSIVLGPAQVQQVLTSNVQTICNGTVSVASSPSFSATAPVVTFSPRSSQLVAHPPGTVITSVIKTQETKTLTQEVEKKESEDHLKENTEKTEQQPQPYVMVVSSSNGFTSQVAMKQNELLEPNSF
# Method in brief: as §1
# EHF = target: T2, EHF (Homo sapiens, UniProt Q9NZC4 1-300); details: protein: recombinant; tags: N-terminal GST; dsDNA, one strand shown
# T2 sequence: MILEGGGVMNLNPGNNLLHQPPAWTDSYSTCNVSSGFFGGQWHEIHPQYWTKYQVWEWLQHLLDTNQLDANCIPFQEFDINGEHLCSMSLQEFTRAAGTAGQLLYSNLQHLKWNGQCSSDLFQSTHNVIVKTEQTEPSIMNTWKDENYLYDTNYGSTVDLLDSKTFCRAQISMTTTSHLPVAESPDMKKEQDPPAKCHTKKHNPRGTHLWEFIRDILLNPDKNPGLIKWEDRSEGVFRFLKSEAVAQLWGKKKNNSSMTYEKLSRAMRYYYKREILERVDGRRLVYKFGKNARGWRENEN
# Method in brief: as §1
# ELK3 = target: T3, ELK3 (Homo sapiens, UniProt P41970 1-407); details: protein: recombinant; tags: N-terminal GST; dsDNA, one strand shown
# T3 sequence: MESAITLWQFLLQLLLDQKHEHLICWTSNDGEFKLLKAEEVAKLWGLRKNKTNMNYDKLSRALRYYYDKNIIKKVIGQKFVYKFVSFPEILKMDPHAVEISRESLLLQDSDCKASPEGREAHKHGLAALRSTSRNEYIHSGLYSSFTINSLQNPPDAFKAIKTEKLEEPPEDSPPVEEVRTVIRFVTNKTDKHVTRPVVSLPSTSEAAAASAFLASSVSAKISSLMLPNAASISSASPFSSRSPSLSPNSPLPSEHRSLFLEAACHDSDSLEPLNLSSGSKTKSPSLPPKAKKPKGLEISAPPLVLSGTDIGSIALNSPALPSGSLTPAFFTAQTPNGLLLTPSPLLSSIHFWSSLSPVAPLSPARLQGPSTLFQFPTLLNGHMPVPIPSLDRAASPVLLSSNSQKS
# Method in brief: as §1
# CRX = CRX (Homo sapiens, UniProt O43186 1-299); details: protein: recombinant; tags: N-terminal GST; dsDNA, one strand shown
# Sequence of CRX (O43186 whole entry): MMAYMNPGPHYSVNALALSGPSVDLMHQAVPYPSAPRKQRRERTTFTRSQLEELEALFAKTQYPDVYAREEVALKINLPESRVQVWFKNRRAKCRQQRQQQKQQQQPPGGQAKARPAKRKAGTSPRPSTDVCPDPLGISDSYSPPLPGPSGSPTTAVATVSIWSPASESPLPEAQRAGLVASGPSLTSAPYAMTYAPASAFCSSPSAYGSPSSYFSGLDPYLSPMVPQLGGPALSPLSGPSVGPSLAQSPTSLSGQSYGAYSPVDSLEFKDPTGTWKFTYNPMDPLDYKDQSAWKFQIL
# Method in brief: as §1
# ETV3L = target: T4, ETV3L (Homo sapiens, UniProt Q6ZN32 1-361); details: protein: recombinant; tags: N-terminal GST; dsDNA, one strand shown
# T4 sequence: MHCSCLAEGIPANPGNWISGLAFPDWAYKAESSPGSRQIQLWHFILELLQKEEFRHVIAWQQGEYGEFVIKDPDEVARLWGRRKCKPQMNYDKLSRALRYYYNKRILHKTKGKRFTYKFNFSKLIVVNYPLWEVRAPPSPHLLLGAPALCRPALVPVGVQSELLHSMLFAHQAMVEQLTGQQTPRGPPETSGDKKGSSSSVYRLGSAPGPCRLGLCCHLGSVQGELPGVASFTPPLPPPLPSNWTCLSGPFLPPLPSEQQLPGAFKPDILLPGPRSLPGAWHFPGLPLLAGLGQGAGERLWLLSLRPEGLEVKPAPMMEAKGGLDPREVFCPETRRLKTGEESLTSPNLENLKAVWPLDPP
# Method in brief: as §1
# ETS2 = target: T5, ETS2 (Homo sapiens, UniProt P15036 1-469); details: protein: recombinant; tags: N-terminal GST; dsDNA, one strand shown
# T5 sequence: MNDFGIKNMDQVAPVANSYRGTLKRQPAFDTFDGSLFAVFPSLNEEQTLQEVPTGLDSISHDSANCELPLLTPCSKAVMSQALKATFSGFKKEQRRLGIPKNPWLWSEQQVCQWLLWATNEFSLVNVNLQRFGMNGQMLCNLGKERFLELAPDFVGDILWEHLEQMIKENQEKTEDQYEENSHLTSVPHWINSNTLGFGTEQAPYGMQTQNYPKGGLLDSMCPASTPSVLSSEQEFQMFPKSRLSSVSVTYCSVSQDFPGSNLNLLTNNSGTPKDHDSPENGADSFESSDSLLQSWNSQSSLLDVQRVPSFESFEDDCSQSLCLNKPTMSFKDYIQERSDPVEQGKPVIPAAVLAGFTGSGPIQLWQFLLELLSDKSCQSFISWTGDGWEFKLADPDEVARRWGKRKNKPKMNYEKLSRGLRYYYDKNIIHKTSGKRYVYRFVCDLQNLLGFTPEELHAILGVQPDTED
# Method in brief: as §1
# SPDEF = target: T6, SPDEF (Homo sapiens, UniProt O95238 1-335); details: protein: recombinant; tags: N-terminal GST; dsDNA, one strand shown
# T6 sequence: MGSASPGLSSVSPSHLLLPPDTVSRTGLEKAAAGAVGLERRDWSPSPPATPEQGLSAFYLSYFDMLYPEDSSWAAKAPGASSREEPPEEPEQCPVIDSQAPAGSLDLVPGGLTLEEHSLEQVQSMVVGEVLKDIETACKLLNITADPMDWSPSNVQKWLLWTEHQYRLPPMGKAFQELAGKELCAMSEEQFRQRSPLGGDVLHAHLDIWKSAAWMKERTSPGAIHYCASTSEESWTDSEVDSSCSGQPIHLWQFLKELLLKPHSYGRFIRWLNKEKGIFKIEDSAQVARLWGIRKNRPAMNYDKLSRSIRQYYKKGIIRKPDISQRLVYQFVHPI
# Method in brief: as §1
# ETV7 = target: T7, ETV7 (Homo sapiens, UniProt Q9Y603 1-341); details: protein: recombinant; tags: N-terminal GST; dsDNA, one strand shown
# T7 sequence: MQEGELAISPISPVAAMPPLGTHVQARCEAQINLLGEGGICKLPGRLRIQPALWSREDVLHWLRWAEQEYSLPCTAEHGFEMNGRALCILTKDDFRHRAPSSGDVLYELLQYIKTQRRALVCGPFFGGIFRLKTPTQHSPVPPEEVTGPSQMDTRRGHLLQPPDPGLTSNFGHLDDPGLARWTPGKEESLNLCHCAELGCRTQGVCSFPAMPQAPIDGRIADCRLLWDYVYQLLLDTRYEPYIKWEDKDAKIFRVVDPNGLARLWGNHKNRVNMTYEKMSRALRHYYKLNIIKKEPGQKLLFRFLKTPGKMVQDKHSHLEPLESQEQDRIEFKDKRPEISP
# Method in brief: as §1
# ETV6 = ETV6 (Homo sapiens, UniProt P41212 1-452); details: protein: recombinant; tags: N-terminal GST; dsDNA, one strand shown
# Sequence of ETV6 (P41212 whole entry): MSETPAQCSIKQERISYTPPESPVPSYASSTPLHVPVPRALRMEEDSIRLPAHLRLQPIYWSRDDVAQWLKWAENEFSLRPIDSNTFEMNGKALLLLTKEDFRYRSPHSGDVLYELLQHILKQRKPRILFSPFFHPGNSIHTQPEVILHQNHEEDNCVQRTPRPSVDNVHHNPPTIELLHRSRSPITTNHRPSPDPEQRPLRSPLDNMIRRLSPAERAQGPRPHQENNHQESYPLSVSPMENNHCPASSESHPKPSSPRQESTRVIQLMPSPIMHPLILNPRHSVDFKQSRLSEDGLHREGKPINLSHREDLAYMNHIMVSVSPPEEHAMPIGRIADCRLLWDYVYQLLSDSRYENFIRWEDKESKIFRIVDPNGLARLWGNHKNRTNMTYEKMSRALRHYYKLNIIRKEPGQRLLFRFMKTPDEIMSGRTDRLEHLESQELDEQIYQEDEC
# Method in brief: as §1
# ERG = target: T8, ERG (Homo sapiens, UniProt P11308 1-479); details: protein: recombinant; tags: N-terminal GST; dsDNA, one strand shown
# T8 sequence: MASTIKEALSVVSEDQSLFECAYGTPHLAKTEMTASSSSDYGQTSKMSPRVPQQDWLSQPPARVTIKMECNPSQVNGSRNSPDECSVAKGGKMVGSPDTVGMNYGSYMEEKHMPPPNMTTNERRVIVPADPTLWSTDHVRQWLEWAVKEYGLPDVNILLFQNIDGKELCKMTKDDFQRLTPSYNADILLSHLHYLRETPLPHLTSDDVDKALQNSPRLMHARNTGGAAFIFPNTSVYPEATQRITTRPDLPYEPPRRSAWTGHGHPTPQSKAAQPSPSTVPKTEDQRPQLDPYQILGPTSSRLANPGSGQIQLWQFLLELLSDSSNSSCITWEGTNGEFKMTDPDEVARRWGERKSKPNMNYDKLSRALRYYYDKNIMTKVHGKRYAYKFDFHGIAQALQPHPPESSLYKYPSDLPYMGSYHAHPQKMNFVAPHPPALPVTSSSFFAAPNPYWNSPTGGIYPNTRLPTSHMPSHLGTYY
# Method in brief: as §1
# FEV = target: T9, FEV (Homo sapiens, UniProt Q99581 1-238); details: protein: recombinant; tags: N-terminal GST; dsDNA, one strand shown
# T9 sequence: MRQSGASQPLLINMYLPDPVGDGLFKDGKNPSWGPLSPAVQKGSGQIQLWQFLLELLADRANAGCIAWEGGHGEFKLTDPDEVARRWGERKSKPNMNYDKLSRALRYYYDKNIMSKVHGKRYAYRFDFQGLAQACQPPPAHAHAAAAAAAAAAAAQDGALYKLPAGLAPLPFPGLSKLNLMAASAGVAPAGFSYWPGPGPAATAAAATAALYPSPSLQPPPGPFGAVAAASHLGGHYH
# Method in brief: as §1
# ELF3 = target: T10, ELF3 (Homo sapiens, UniProt P78545 1-371); details: protein: recombinant; tags: N-terminal GST; dsDNA, one strand shown
# T10 sequence: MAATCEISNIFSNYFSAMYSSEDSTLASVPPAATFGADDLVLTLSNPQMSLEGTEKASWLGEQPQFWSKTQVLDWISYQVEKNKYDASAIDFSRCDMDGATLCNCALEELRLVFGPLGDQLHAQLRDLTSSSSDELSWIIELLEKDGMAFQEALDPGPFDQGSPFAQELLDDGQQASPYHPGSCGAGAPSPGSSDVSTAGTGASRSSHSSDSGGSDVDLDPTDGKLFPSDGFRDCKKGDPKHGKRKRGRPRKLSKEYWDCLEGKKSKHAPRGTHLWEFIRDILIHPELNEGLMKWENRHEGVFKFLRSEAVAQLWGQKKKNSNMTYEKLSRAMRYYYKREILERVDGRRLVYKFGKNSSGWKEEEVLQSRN
# Method in brief: as §1
# ELF5 = target: T11, ELF5 (Homo sapiens, UniProt Q9UKW6-2 1-255); details: protein: recombinant; tags: N-terminal GST; dsDNA, one strand shown
# T11 sequence: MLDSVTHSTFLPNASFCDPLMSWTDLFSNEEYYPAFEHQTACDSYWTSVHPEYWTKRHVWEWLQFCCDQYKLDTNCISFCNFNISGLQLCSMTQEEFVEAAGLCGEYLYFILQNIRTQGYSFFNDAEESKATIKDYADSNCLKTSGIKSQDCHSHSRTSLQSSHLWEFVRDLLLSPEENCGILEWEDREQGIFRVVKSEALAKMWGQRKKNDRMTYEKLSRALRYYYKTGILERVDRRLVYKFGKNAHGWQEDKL
# Method in brief: as §1
# ETV3 = target: T12, ETV3 (Homo sapiens, UniProt P41162-2 1-143); details: protein: recombinant; tags: N-terminal GST; dsDNA, one strand shown
# T12 sequence: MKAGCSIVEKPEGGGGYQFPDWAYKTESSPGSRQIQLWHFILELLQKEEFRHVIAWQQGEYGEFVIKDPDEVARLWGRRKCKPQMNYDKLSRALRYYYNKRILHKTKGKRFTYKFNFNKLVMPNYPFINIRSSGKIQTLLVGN
# Method in brief: as §1
sequence,measurement,setting,value
GTCTGG,binding signal,HSF1,"1.06 fold enrichment (6-mer frequency, TF over GST control)"
same,binding signal,ETV2,"1.02 fold enrichment (6-mer frequency, TF over GST control)"
GGCTTT,binding signal,ELF1,"1.04 fold enrichment (6-mer frequency, TF over GST control)"
same,binding signal,EHF,"1.05 fold enrichment (6-mer frequency, TF over GST control)"
same,binding signal,ELK3,"1.11 fold enrichment (6-mer frequency, TF over GST control)"
same,binding signal,HSF1,"1.11 fold enrichment (6-mer frequency, TF over GST control)"
same,binding signal,ETV2,"1.15 fold enrichment (6-mer frequency, TF over GST control)"
same,binding signal,CRX,"1.47 fold enrichment (6-mer frequency, TF over GST control)"
same,binding signal,ETV3L,"1.03 fold enrichment (6-mer frequency, TF over GST control)"
same,binding signal,ETS2,"1.03 fold enrichment (6-mer frequency, TF over GST control)"
same,binding signal,SPDEF,"1 fold enrichment (6-mer frequency, TF over GST control)"
same,binding signal,ETV7,"1.16 fold enrichment (6-mer frequency, TF over GST control)"
same,binding signal,ETV6,"1.06 fold enrichment (6-mer frequency, TF over GST control)"
CGGATT,binding signal,ERG,"1 fold enrichment (6-mer frequency, TF over GST control)"
same,binding signal,FEV,"1.44 fold enrichment (6-mer frequency, TF over GST control)"
same,binding signal,HSF1,"1.56 fold enrichment (6-mer frequency, TF over GST control)"
same,binding signal,ELF3,"1.01 fold enrichment (6-mer frequency, TF over GST control)"
same,binding signal,CRX,"2.48 fold enrichment (6-mer frequency, TF over GST control)"
same,binding signal,SPDEF,"1.42 fold enrichment (6-mer frequency, TF over GST control)"
same,binding signal,ELF5,"1.01 fold enrichment (6-mer frequency, TF over GST control)"
same,binding signal,ETV3,"1.04 fold enrichment (6-mer frequency, TF over GST control)"
